IL-1B inflam inh = qHTS for Inhibitors of Inflammasome Signaling: IL-1-beta AlphaLISA Primary Screen | THP-1 LPS/ATP IL-1B secretion, AlphaLISA, 16 h; hits give low values | activity change, % at 57.5 µM | hit rate 4.7% among 360,000 | AID 743279, 2014; in the data active means activity change below about -50%; inconclusive means mostly about -30% to -49%; further: on the % scale 0 is the no-effect control and ±100 the full control effect
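THP-1 cells pretreated 1 hr with compounds (up to 57.5 uM final), then stimulated with LPS (250 ng/mL final) plus ATP (1.25 mM final); secreted IL-1B measured by AlphaLISA after 16 hr, decreased signal indicating inhibition.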
TDP1 cell CPT = qHTS for Inhibitors of human tyrosyl-DNA phosphodiesterase 1 (TDP1): qHTS in cells in presence of CPT; chicken DT40 Tdp1-/-;hTDP1 cells + 20 nM CPT, ATP luminescence, 48 h; Potency, µM (series often up to 46.2 µM), inactives show top-dose activity change, negative = growth inhibition, actives largely listed as inhibitors; hit rate 12% among 420,000; further: potency means the concentration at half of the fitted maximal effect; on the % scale 0 is the no-effect control and ±100 the full control effect; nearly all actives have a fitted effect of over 55% in size
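Chicken DT40 Tdp1-/- cells stably complemented with human TDP1 were seeded at 400 cells/well in medium containing 20 nM camptothecin, exposed to pin-transferred compounds, and grown at 37 °C for at least 48 hr. Viability was read as ATP luminescence.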
SW480 rereplic = A quantitative high throughput screen for small molecules that induce DNA re-replication in SW480 colon adenocarcinoma cells; SW480 DNA re-replication, Hoechst DNA content imaging, 48 h; Potency, µM (top dose mostly 46.1 µM), inactives show top-dose re-replication activation, hits mostly activators; hit rate 1.8% among 340,000; further: potency means the concentration at half of the fitted maximal effect; % of control where 0% means no effect; nearly all actives have a fitted effect of over 55% in size
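Hoechst fluorescence of nuclei (405 nm excitation, 500-530 nm emission) measured by plate-scanning imager after 48 hr compound exposure at 37 C; re-replication scored as increased number of nuclei with elevated intensity.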
BCR signal inh = qHTS Assay to Find Inhibitors of Chronic Active B-Cell Receptor Signaling; hit rate 0.05% among 340,000; Potency, µM (series often up to 46.1 µM), inactives show at the top dose activity change, negative = inhibition, most hits filed as inhibitors; ABC-DLBCL IkBa-CBG/CBR reporter, luminescence ratio, 4 h; active means well fitted inhibition curve with a large enough effect in the signal ratio, with a control signal flat, not every such curve was filed as active; inconclusive means small, poorly fitted or top-dose-only effect, or effect the other way, or a change in a side signal; the % refers to the signal ratio;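 further: potency means the concentration at half of the fitted maximal effect; plate controls were basal doxycycline-induced cells for no effect and cells given 10 µM MG132 for full effect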
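Compounds up to 46 uM were incubated four hours with TMD8 cells whose green CBG68 luciferase is fused to IkappaBalpha; red CBR luminescence normalised the signal, and concentration-effect curves were fitted to fusion, red and ratio data.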
MCF10A rerep = A quantitative high throughput screen for small molecules that induce DNA re-replication in MCF 10a normal breast cells; MCF 10A DNA re-replication, Hoechst nuclear intensity, 48 h; AID 624296, 2012; hit rate 2.9% among 350,000; Potency, µM (series often up to 46.1 µM), inactives show top-dose activity, positive = re-replication, usual class: activators; further: potency means the concentration at half of the fitted maximal effect; % of control where 0% means no effect; nearly all actives have a fitted effect of over 50% in size
DT40 TDP1 no CPT = qHTS for Inhibitors of human tyrosyl-DNA phosphodiesterase 1 (TDP1): qHTS in cells in absence of CPT | DT40 Tdp1-/- hTDP1 cells, no CPT, ATP luminescence, 48 h | Potency, µM (series often up to 46.2 µM), without a hit: at the highest dose activity change, negative = growth inhibition, hits mostly inhibitors | hit rate 15% among 420,000; further: potency means the concentration at half of the fitted maximal effect; on the % scale 0 is the no-effect control and ±100 the full control effect; nearly all actives have a fitted effect of over 55% in size
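Luminescent ATP content (CellTiter-Glo) served as the growth readout. Knockout chicken DT40 cells expressing human TDP1 were exposed to compounds without camptothecin for a minimum 48 hr at 37 °C.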
* marks the source's active call; other numbers are inactive results; [ ] = another dose, or the depositor's remark. An excerpt weighted towards active compounds, which were near 19% of everything screened. Unless noted, the call rests on the fitted dose curve; in most records, active means well fitted curve in the direction sought with a large enough effect; inconclusive means small, poorly fitted or top-dose-only effect, or another doubt; inactive means no such curve, though single readings can be large; an effect the other way counts as inactive or inconclusive.

For Cc1cc(C(=O)CN2C(=O)C(=O)N(CC(C)C)C2=O)c(C)n1C1CC1 the results were IL-1B inflam inh 0, TDP1 cell CPT -1%, SW480 rereplic inconclusive, BCR signal inh 1%, MCF10A rerep 13% and DT40 TDP1 no CPT -27%.
Screening CCC(=O)N1CCN=C1SCc1ccccc1 returned IL-1B inflam inh -9, TDP1 cell CPT 2%, SW480 rereplic -7%, BCR signal inh -6%, MCF10A rerep 3% and DT40 TDP1 no CPT -7%.
CC(C)CNC(=O)N1[C@H](c2cccs2)[C@@H](C)C(=O)[C@@H](C)[C@@H]1c1cccs1 was read as TDP1 cell CPT 18µM* and DT40 TDP1 no CPT inconclusive.
COc1ccc(/C=C(/NC(=O)c2ccccc2OC)C(=O)Nc2ccc(C(=O)O)cc2)cc1 was read as IL-1B inflam inh -6, TDP1 cell CPT 18%, SW480 rereplic 0%, BCR signal inh inconclusive, MCF10A rerep 0% and DT40 TDP1 no CPT -6%.
For CC(Sc1nc2ccccc2c(=O)n1CC1CCCO1)C(=O)N(C)Cc1ccccc1 (configuration not stated) the results were IL-1B inflam inh -2, TDP1 cell CPT inconclusive, SW480 rereplic -8%, BCR signal inh 5%, MCF10A rerep 10% and DT40 TDP1 no CPT inconclusive.
COc1ccc(NS(=O)(=O)c2ccc(NC(=O)c3cnn4c(C(F)F)cc(-c5ccc(C)cc5)nc34)cc2)cc1 was read as BCR signal inh -8%.
Screening Cc1sc(NC(=O)c2ccco2)c(C(c2ccncc2)N2CCOCC2)c1C (configuration not stated) returned IL-1B inflam inh 18, TDP1 cell CPT -27%, SW480 rereplic 10%, BCR signal inh -1%, MCF10A rerep 8% and DT40 TDP1 no CPT inconclusive.
For O=C(Nc1ccccc1F)c1ccc([N+](=O)[O-])s1 the results were IL-1B inflam inh -68*, TDP1 cell CPT 21µM*, SW480 rereplic 15µM*, BCR signal inh inconclusive, MCF10A rerep inconclusive and DT40 TDP1 no CPT 21µM*.
`Cc1ccc(O)c(N=Nc2nccs2)c1` gave IL-1B inflam inh 216, TDP1 cell CPT 1.2µM*, SW480 rereplic 10%, BCR signal inh inconclusive, MCF10A rerep 4% and DT40 TDP1 no CPT 0.92µM*.
COc1ccc(C2NC(c3ccc4c(c3)OCO4)=CC(c3ccccc3O)N2)cc1OC (configuration not stated) was read as TDP1 cell CPT 13µM* and DT40 TDP1 no CPT 18µM*.
For Cc1ccc(CNCCCn2cnc3c(OCc4ccccc4)ncnc32)o1 the results were IL-1B inflam inh -20, TDP1 cell CPT inconclusive, SW480 rereplic inconclusive, MCF10A rerep 5% and DT40 TDP1 no CPT inconclusive.
Cc1nn(Cc2c(Cl)cccc2Cl)c(C)c1NC(=O)c1sc2ccccc2c1Cl was read as IL-1B inflam inh 7, TDP1 cell CPT 18µM*, SW480 rereplic inconclusive, BCR signal inh -8%, MCF10A rerep 10µM* and DT40 TDP1 no CPT 16µM*.
For CC[C@]1(O)CC2CN(CCc3c([nH]c4ccccc34)[C@@](C(=O)OC)(c3cc4c(cc3OC)N(C)[C@H]3[C@@](O)(C(=O)OC)[C@H](OC(C)=O)[C@]5(CC)C=CCN6CC[C@]43[C@@H]65)C2)C1 (some centres not stated) the results were TDP1 cell CPT 0.071µM*, SW480 rereplic 0.75µM*, MCF10A rerep inconclusive and DT40 TDP1 no CPT 0.14µM*.
CCC(C)NCCOCCOc1ccc(Cl)c(C)c1C (configuration not stated) was read as IL-1B inflam inh -9, TDP1 cell CPT 15µM*, SW480 rereplic inconclusive, BCR signal inh inconclusive, MCF10A rerep 20% and DT40 TDP1 no CPT 13µM*.
`CN(C)c1ccc2c(c1[N+](=O)[O-])Cc1ccccc1-2` gave IL-1B inflam inh -11, TDP1 cell CPT 7%, SW480 rereplic -2%, MCF10A rerep 1% and DT40 TDP1 no CPT -13%.
COc1ccc(NS(=O)(=O)c2ccc(C)c(C(=O)NCCCN3CCCC3=O)c2)cc1 was read as IL-1B inflam inh 9, TDP1 cell CPT -2%, SW480 rereplic -1%, BCR signal inh 3%, MCF10A rerep -6% and DT40 TDP1 no CPT 17%.
`COCCNC(=S)Nc1ccc2nc(N3CCN(C)CC3)cc(C)c2c1` gave IL-1B inflam inh 15, TDP1 cell CPT -12%, SW480 rereplic 8%, BCR signal inh -1%, MCF10A rerep inconclusive and DT40 TDP1 no CPT inconclusive.
COc1ccc(-c2nc3ccc(C(=O)NCCCN4CCOCC4)cc3nc2-c2ccc(OC)cc2)cc1 was read as IL-1B inflam inh -8, TDP1 cell CPT inconclusive, SW480 rereplic -4%, BCR signal inh -1%, MCF10A rerep inconclusive and DT40 TDP1 no CPT 23µM*.
Screening COc1ccc(N(CC(=O)NCc2ccc(F)cc2)C(=O)c2snc(C(N)=O)c2N)cc1 returned IL-1B inflam inh 20, TDP1 cell CPT 5%, SW480 rereplic -4%, BCR signal inh 4%, MCF10A rerep 1% and DT40 TDP1 no CPT -1%.
O=C(NC1CCCC1)C(c1cccnc1)N(CCc1ccccc1)C(=O)c1ccco1 (configuration not stated) was read as IL-1B inflam inh -11, TDP1 cell CPT -4%, SW480 rereplic -25%, BCR signal inh 0%, MCF10A rerep 2% and DT40 TDP1 no CPT -9%.
`CCOC(=O)N1CCC(N2Cc3cccc(C(=O)Nc4ccc(CC)cc4)c3C2=O)CC1` gave IL-1B inflam inh -70*, TDP1 cell CPT inconclusive, SW480 rereplic 13%, BCR signal inh 23%, MCF10A rerep 9% and DT40 TDP1 no CPT inconclusive.
Screening C#CCOCCOCCOCCNc1nc(N2CCN(C(=O)CCCCCCCCCCNC(=O)[C@@H](CCSC)n3cc(CCO)nn3)CC2)nc(N2CCN(C(=O)CCCCCCCCCCNC(=O)[C@H]([C@@H](C)CC)n3cc(CCCCCN)nn3)CC2)n1 returned IL-1B inflam inh -72*, TDP1 cell CPT inconclusive, SW480 rereplic 2%[9.22 µM], BCR signal inh inconclusive, MCF10A rerep inconclusive and DT40 TDP1 no CPT 16µM*.
Screening CCN(c1ccccc1)S(=O)(=O)c1ccc(Cl)c(C(=O)NCC2CCCO2)c1 (configuration not stated) returned IL-1B inflam inh 49, TDP1 cell CPT -24%, SW480 rereplic -2%, BCR signal inh 1%, MCF10A rerep inconclusive and DT40 TDP1 no CPT inconclusive.
Screening Cc1ccc(O)c(-c2cc(-c3ccccc3[N+](=O)[O-])[nH]n2)c1 returned IL-1B inflam inh -87*, TDP1 cell CPT -4%, SW480 rereplic 5%, BCR signal inh 0%, MCF10A rerep inconclusive and DT40 TDP1 no CPT -14%.

Bioassay records as filed in PubChem.
